Reference: PubChem BioAssay (Tox21)
“And” between values parts separate entries of the source, which are not always exact repeats. Identical values can stand only once. Records with an inconclusive call do not appear. Where a call stands in place of a potency, no number is given. A structure can be active in one record and inactive in another. The source made the active and inactive calls. Unless noted, calls follow the shape of the dose curve; as a rule, active = well fitted curve in the direction sought with a large enough effect in the repeat runs; inconclusive = weak or mixed curves; inactive = no such curve, though single readings can be large; an effect the other way counts as inactive or inconclusive.

Legend:
[1] = qHTS assay to identify small molecule agonists of the hypoxia (HIF-1) signaling pathway - cell viability counter screen (AID 1224844; calls by dose curve; also: nearly all actives have a fitted effect of over 50% in size)
In short: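 Cytotoxicity measured by CellTiter-Glo ATP luminescence in the wells also read for beta-lactamase signal. Cells were HRE-bla ME-180 (2,000/well, 0.5% dialyzed FBS), exposed to compounds for 17 h at 37C.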

[2] = qHTS assay to identify small molecule agonists of H2AX (AID 1224845; active = well fitted activation curve with a large enough effect in the signal ratio in the repeat runs, not every such curve was filed as active; the % refers to the signal ratio; also: potency is read from the fitted curve at half-maximal effect)
In short: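 Phospho-H2AX Ser139 measured by HTRF (ex 320 nm; em 665 and 620 nm) after 24 hr antibody incubation. Compounds, 15 concentrations, 0.76% DMSO, were applied to CHO-K1 cells for 3hr at 37C before lysis.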

[3] = qHTS assay to identify small molecule agonists of the hypoxia (HIF-1) signaling pathway (AID 1224846; active = well fitted activation curve with a large enough effect in the signal ratio in the repeat runs, not every such curve was filed as active; the % refers to the signal ratio)
In short: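 Compounds added to ME-180 cells carrying hypoxia-response-element beta-lactamase reporter (0.5% dialyzed FBS, 5 h preplating), 17 h at 37C; agonist activity detected by CCF4-AM B/G FRET read-out.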

[4] = qHTS assay to identify small molecule agonists of H2AX - cell viability counter screen (AID 1224847; calls by dose curve; also: nearly all actives have a fitted effect of over 30% in size; also: potency is read from the fitted curve at half-maximal effect)
In short: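 Compounds tested at 15 concentrations were incubated 3 hr at 37C with wild-type CHO-K1 cells; cellular ATP-based luminescence (CellTiter-Glo) indicated viability.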

[5] = qHTS RealTime-Glo MT Cell Viability Assay in HepG2 cells - 24 hour (AID 1224867); also: nearly all actives have a fitted effect of over 50% in size
In short: (§1)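 HepG2 cells (600/well) were dispensed with RealTime-Glo reagents, incubated 5 h at 37 °C, then treated with compounds in DMSO for up to 40 h. Nonlytic NanoLuc luminescence reflecting viable cells was read at each stated time point.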

[6] = qHTS RealTime-Glo MT Cell Viability Assay in HEK293 cells - 32 hour (AID 1224868); also: nearly all actives have a fitted effect of over 50% in size; also: potency is read from the fitted curve at half-maximal effect
In short: (§2)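 HEK293 cells seeded with NanoLuc/prosubstrate reagent, rested 5 h at 37 C, then dosed and kept at 37 C up to 40 h. Nonlytic real-time luminescence from viable cells read at 0, 8, 16, 24, 32 and 40 h.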

[7] = A CellTox Green Cytotoxicity Assay to monitor cytotoxicity in HEK293 cells - 0 hour (AID 1224869); also: nearly all actives have a fitted effect of over 50% in size
In short: (§3)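 Fluorescence from a DNA-binding dye excluded by viable cells was measured repeatedly in the same HEK293 wells (600 cells/well) during continuous compound exposure at 37 C. Each assay gives one read point: 0, 8, 16, 24, 32 or 40 h.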

[8] = qHTS RealTime-Glo MT Cell Viability Assay in HepG2 cells - 40 hour (AID 1224870); also: nearly all actives have a fitted effect of over 50% in size
In short: (§4)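 Real-time viability: cells seeded at 600 per well together with NanoLuc and cell-permeant prosubstrate, compounds added after 5 h incubation. Luminescence tracked at 0, 8, 16, 24, 32 and 40 h of exposure.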

[9] = A CellTox Green Cytotoxicity Assay to monitor cytotoxicity in HEK293 cells - 40 hour (AID 1224871); also: nearly all actives have a fitted effect of over 45% in size; also: potency is read from the fitted curve at half-maximal effect
In short: as §3

[10] = qHTS RealTime-Glo MT Cell Viability Assay in HEK293 cells - 16 hour (AID 1224872); also: nearly all actives have a fitted effect of over 50% in size; also: potency is read from the fitted curve at half-maximal effect
In short: as §2

[11] = qHTS RealTime-Glo MT Cell Viability Assay in HepG2 cells - 8 hour (AID 1224873); also: nearly all actives have a fitted effect of over 55% in size
In short: as §4

[12] = qHTS RealTime-Glo MT Cell Viability Assay in HEK293 cells - 40 hour (AID 1224874); conditions: RealTime-Glo luminescence; max response: stronger effect = lower value; also: nearly all actives have a fitted effect of over 50% in size; also: potency is read from the fitted curve at half-maximal effect
In short: (§5)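 Luminescence, which tracks viable cell number through reduction of the prosubstrate to a NanoLuc substrate, was read over continuous 37 C culture. Cells (600/well) were premixed with reagent and rested 5 h before 23 nL of compound in DMSO was pinned.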

[13] = A CellTox Green Cytotoxicity Assay to monitor cytotoxicity in HEK293 cells - 24 hour (AID 1224875); also: nearly all actives have a fitted effect of over 45% in size
In short: as §3

[14] = A CellTox Green Cytotoxicity Assay to monitor cytotoxicity in HepG2 cells - 16 hour (AID 1224876); also: nearly all actives have a fitted effect of over 45% in size; also: potency is read from the fitted curve at half-maximal effect
In short: (§6)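 Real-time cytotoxicity: fluorescence of a cell-impermeant cyanine dye binding DNA of dead HepG2 cells, measured repeatedly (0–40 h) during compound exposure at 37 C. Cells seeded 600/well with reagent, dosed after 5 h.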

[15] = qHTS RealTime-Glo MT Cell Viability Assay in HepG2 cells - 32 hour (AID 1224877); also: nearly all actives have a fitted effect of over 55% in size
In short: as §1

[16] = A CellTox Green Cytotoxicity Assay to monitor cytotoxicity in HepG2 cells - 24 hour (AID 1224878); also: nearly all actives have a fitted effect of over 45% in size; also: potency is read from the fitted curve at half-maximal effect
In short: as §6

[17] = A CellTox Green Cytotoxicity Assay to monitor cytotoxicity in HepG2 cells - 40 hour (AID 1224879); also: nearly all actives have a fitted effect of over 40% in size; also: potency is read from the fitted curve at half-maximal effect
In short: as §6

[18] = qHTS RealTime-Glo MT Cell Viability Assay in HEK293 cells - 0 hour (AID 1224880)
In short: as §5

[19] = qHTS assay to identify small molecule antagonists of the estrogen related receptor (ERR) signaling pathway from Tox21 library (AID 1224848); also: nearly all actives have a fitted effect of over 50% in size
In short: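 ERR cell line, 2,000 cells/well. 6 h settle, then compound (DMSO) added; 18 h at 37 C; ONE-Glo luminescence after 30 min RT.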

[20] = qHTS assay to identify small molecule agonists of the estrogen related receptor (ERR) signaling pathway from Tox21 library (AID 1224849; calls by dose curve; also: nearly all actives have a fitted effect of over 15% in size); conditions: ERR reporter cell line, ONE-Glo luciferase, 18 h
In short: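 Luminescent agonist read-out (One-Glo, 30-minute room-temperature incubation) following 18-hour compound treatment at 37 C of the ERR cell line, which had been plated 6 hours before dosing.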

CC(=O)CCC(=O)O
Potency [1]: inactive
Potency [2]: inactive
outcome [3]: inactive
Potency [4]: inactive
Potency [5]: inactive
Potency [6]: inactive
Potency [7]: inactive
Potency [8]: inactive
Potency [9]: inactive
Potency [10]: inactive
Potency [11]: inactive
max response [12]: -1.85% (inactive) and 3.92% (inactive) and 7.17% (inactive)
Potency [13]: inactive
Potency [14]: inactive
Potency [15]: inactive
Potency [16]: inactive
Potency [17]: inactive
Potency [18]: inactive

CC(=O)CC(c1ccccc1)c1c(O)c2ccccc2oc1=O (stereo not drawn)
Potency [1]: inactive
Potency [2]: inactive
outcome [3]: inactive
Potency [4]: inactive
Potency [5]: inactive
Potency [6]: inactive
Potency [7]: inactive
Potency [8]: inactive
Potency [9]: inactive
Potency [10]: inactive
Potency [11]: inactive
max response [12]: 5.95% (inactive) [middle of 4 runs]
Potency [13]: inactive
Potency [14]: inactive
Potency [15]: inactive
Potency [16]: inactive
Potency [17]: inactive
Potency [18]: inactive

Nc1ccc(S(N)(=O)=O)cc1
Potency [1]: inactive
Potency [2]: inactive
outcome [3]: inactive
Potency [4]: inactive
Potency [5]: inactive
Potency [6]: inactive
Potency [7]: inactive
Potency [8]: inactive
Potency [9]: inactive
Potency [10]: inactive
Potency [11]: inactive
max response [12]: 9.21% (inactive) and 0.884% (inactive) and 1.65% (inactive)
Potency [13]: inactive
Potency [14]: inactive
Potency [15]: inactive
Potency [16]: inactive
Potency [17]: inactive
Potency [18]: inactive

CCN(CC)C(=O)c1cccc(C)c1
Potency [1]: inactive
Potency [2]: inactive
outcome [3]: inactive
Potency [4]: inactive
Potency [19]: inactive
activity change, positive = activation ([20]; at 42.5 µM (top of the series)): 5.47% (inactive)
activity change, positive = activation ([20]; at 92.4 µM (top of the series)): 0.249% (inactive) and -23.9% (inactive)
Potency [5]: inactive
Potency [7]: inactive
Potency [8]: inactive
Potency [9]: inactive
Potency [10]: inactive
Potency [11]: inactive
max response [12]: -1.16% (inactive) and -0.892% (inactive) and 2.65% (inactive)
Potency [13]: inactive
Potency [14]: inactive
Potency [15]: inactive
Potency [16]: inactive
Potency [17]: inactive
Potency [18]: inactive

C/C=C/C=C/C(=O)O
Potency [1]: inactive
Potency [2]: inactive
outcome [3]: inactive
Potency [4]: inactive
Potency [5]: inactive
Potency [7]: inactive
Potency [8]: inactive
Potency [9]: inactive
Potency [10]: inactive
Potency [11]: inactive
max response [12]: 4.62% (inactive) and 7.49% (inactive)
Potency [13]: inactive
Potency [14]: inactive
Potency [15]: inactive
Potency [16]: inactive
Potency [17]: inactive
Potency [18]: inactive

Cc1ccc(S(=O)(=O)O)cc1
Potency [1]: inactive
Potency [2]: inactive
outcome [3]: inactive
Potency [4]: inactive
Potency [5]: inactive
Potency [6]: inactive
Potency [7]: inactive
Potency [8]: inactive
Potency [9]: inactive
Potency [10]: inactive
Potency [11]: inactive
max response [12]: 2.66% (inactive) and 6.16% (inactive) and 6.13% (inactive)
Potency [13]: inactive
Potency [14]: inactive
Potency [15]: inactive
Potency [16]: inactive
Potency [17]: inactive
Potency [18]: inactive

CCCCCCc1ccc(O)cc1O
Potency [1]: inactive
Potency [2]: inactive
outcome [3]: inactive
Potency [4]: 113 µM (active) and 101 µM (active)
Potency [19]: inactive
activity change, positive = activation ([20]; at 42.5 µM (top of the series)): 2.16% (inactive)
activity change, positive = activation ([20]; at 92.4 µM (top of the series)): -16.7% (inactive) and -6.89% (inactive)
Potency [5]: inactive
Potency [6]: 21.9 µM (active) and 9.77 µM (active)
Potency [7]: inactive
Potency [8]: inactive
Potency [9]: 49.1 µM (active) and 49 µM (active) and inactive
Potency [10]: 19.6 µM (active) and 11 µM (active)
Potency [11]: inactive
Potency [12]: 19.6 µM (active) and 12.3 µM (active)
Potency [14]: inactive and 43.6 µM (active) and 21.3 µM (active)
Potency [15]: inactive
Potency [16]: 49.1 µM (active) and 38.9 µM (active) and 21.3 µM (active)
Potency [17]: 49.1 µM (active) and 38.9 µM (active) and 19 µM (active)
Potency [18]: inactive

CS(=O)(=O)OCCCCOS(C)(=O)=O
Potency [1]: inactive
Potency [2]: inactive
outcome [3]: inactive
Potency [4]: inactive
Potency [19]: inactive
activity change, positive = activation ([20]; at 42.5 µM (top of the series)): -0.0445% (inactive)
activity change, positive = activation ([20]; at 92.4 µM (top of the series)): -6.97% (inactive) and 6.13% (inactive)
Potency [5]: inactive
Potency [6]: inactive
Potency [7]: inactive
Potency [8]: inactive
Potency [9]: inactive
Potency [10]: inactive
Potency [11]: inactive
max response [12]: 2.47% (inactive) and 13.2% (inactive) and 7.82% (inactive)
Potency [13]: inactive
Potency [14]: inactive
Potency [15]: inactive
Potency [16]: inactive
Potency [17]: inactive
Potency [18]: inactive

Cc1cc(C)nc(NS(=O)(=O)c2ccc(N)cc2)n1
Potency [1]: inactive
Potency [2]: inactive
outcome [3]: inactive
Potency [4]: inactive
Potency [5]: inactive
Potency [6]: inactive
Potency [7]: inactive
Potency [8]: inactive
Potency [9]: inactive
Potency [10]: inactive
Potency [11]: inactive
max response [12]: -37.4% (inactive) and -3.88% (inactive) and 7.67% (inactive)
Potency [13]: inactive
Potency [14]: inactive
Potency [15]: inactive
Potency [16]: inactive
Potency [17]: inactive
Potency [18]: inactive

F[B-](F)(F)F
Potency [1]: inactive
Potency [2]: inactive and 115 µM (active)
outcome [3]: inactive
Potency [4]: inactive
Potency [5]: inactive
Potency [6]: inactive
Potency [7]: inactive
Potency [8]: inactive
Potency [9]: inactive
Potency [10]: inactive
Potency [11]: inactive
max response [12]: 7.4% (inactive) and 8.65% (inactive) and 0.515% (inactive)
Potency [13]: inactive
Potency [14]: inactive
Potency [15]: inactive
Potency [16]: inactive
Potency [17]: inactive and 39.5 µM (active)
Potency [18]: inactive

C=CCc1ccc(O)c(OC)c1
Potency [1]: inactive
Potency [2]: inactive
outcome [3]: inactive
Potency [4]: inactive
Potency [5]: inactive
Potency [7]: inactive
Potency [8]: inactive
Potency [9]: inactive
Potency [10]: inactive
Potency [11]: inactive
max response [12]: -1.8% (inactive) and -13.4% (inactive) and 5.2% (inactive)
Potency [13]: inactive
Potency [14]: inactive
Potency [15]: inactive
Potency [16]: inactive
Potency [17]: inactive
Potency [18]: inactive
